Data: PubChem BioAssay (EPA / NIEHS)
More than one record can exist for a structure, and the calls need not agree. Calls of active or inactive are those of the source. The calls were made as follows: active = hit-call score of the fitted dose curve at least 0.9, where 1 is the maximum; inactive = score below 0.9.

Key:
[1] = biological target: Bile acid receptor (Homo sapiens) (UniProt Q96RI1); experiment: ATG_IR1_CIS: Attagene CIS-FACTORIAL HepG2 Assay for human Nuclear Receptor Subfamily 1 Group H Member 4 (NR1H4), IR1 submotif (AID 2282946); conditions: IR1 reporter transcription, actives raise or lower the signal
Chain of Bile acid receptor (Homo sapiens) (Q96RI1 whole entry, looked up, the tested form may be a part): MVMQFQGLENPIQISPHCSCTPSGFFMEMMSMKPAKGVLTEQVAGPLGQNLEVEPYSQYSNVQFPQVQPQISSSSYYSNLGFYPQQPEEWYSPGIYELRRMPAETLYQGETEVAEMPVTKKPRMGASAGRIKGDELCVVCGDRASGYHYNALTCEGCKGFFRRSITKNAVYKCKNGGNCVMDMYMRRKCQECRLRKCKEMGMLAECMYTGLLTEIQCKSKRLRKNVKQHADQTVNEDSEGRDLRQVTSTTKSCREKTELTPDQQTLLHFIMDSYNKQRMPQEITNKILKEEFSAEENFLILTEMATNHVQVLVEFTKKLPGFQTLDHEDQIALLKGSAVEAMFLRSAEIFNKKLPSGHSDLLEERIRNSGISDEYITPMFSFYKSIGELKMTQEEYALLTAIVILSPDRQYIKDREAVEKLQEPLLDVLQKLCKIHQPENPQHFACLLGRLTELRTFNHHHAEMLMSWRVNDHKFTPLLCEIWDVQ
Outline: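 Cells (human HepG2) carry transiently transfected cis-promoter reporter transcription units. Compounds are incubated 24 h, total RNA is reverse-transcribed and amplified, and labelled fragments are resolved by capillary electrophoresis. Curves use DMSO as baseline.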

[2] = ATG_GRE_CIS: Attagene CIS-FACTORIAL HepG2 Assay for human Glucocorticoid Response Elements (GRE) (AID 2282947); conditions: HepG2 GRE cis-reporter, Attagene multiplex mRNA; actives raise or lower the signal
Outline: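 Transient MRTU transfection of human HepG2 liver cells; cis-regulated reporters report endogenous factors. 24 h dosing → RNA isolation → RT-PCR → 6-FAM primer extension → HpaI cut → CE fragment analysis. Bidirectional fit, DMSO negative control.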

[3] = ATG_ISRE_CIS: Attagene CIS-FACTORIAL HepG2 Assay for human Interferon Regulatory Factor 1 (IRF1) binding to an Interferon-Stimulated Response Element (ISRE) (AID 2282948); conditions: HepG2 ISRE cis-reporter (Attagene), mRNA transcription readout; actives raise or lower the signal
Outline: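 Transfected HepG2 (multiple reporter transcription units, cis elements) dosed 24 h. RNA → oligo(dT) RT → PCR → 6-FAM primer extension → HpaI → CE. DMSO = negative control/baseline.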

[4] = ATG_M_32_CIS: Attagene CIS-FACTORIAL HepG2 Assay for M32 Transcription Factor (Internal Marker) (AID 2282949); conditions: HepG2 Attagene cis-factorial M32 reporter, mRNA; actives raise or lower the signal;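 also: background control marker of the multiplexed CIS panel rather than a real target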
Outline: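 Fluorescent capillary electrophoresis peaks of HpaI-digested, FAM-labelled RT-PCR reporter products give the signal. Source: transiently transfected human liver HepG2 cells, 24 h after chemical dosing; bidirectional fitting against DMSO.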

[5] = ATG_M_06_CIS: Attagene CIS-FACTORIAL HepG2 Assay for M06 Transcription Factor (Internal Marker) (AID 2282950); conditions: HepG2 Attagene CIS-FACTORIAL M06 internal marker reporter; actives raise or lower the signal
Outline: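 Steps: transfect HepG2 with multiplexed cis-element reporter constructs; dose chemical 24 h; extract RNA with DNase treatment; reverse-transcribe, PCR-amplify, 6-FAM label, HpaI digest; separate fragments by capillary electrophoresis. Activity fitted both directions versus DMSO.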

[6] = biological target: Hypoxia-inducible factor 1-alpha (Homo sapiens) (UniProt Q16665); experiment: ATG_HIF1a_CIS: Attagene CIS-FACTORIAL HepG2 Assay for human Hypoxia Inducible Factor 1 (HIF1A) (AID 2282951); conditions: HepG2 Attagene cis-factorial HIF1a reporter transcription; actives raise or lower the signal
Chain of Hypoxia-inducible factor 1-alpha (Homo sapiens) (Q16665 whole entry, looked up): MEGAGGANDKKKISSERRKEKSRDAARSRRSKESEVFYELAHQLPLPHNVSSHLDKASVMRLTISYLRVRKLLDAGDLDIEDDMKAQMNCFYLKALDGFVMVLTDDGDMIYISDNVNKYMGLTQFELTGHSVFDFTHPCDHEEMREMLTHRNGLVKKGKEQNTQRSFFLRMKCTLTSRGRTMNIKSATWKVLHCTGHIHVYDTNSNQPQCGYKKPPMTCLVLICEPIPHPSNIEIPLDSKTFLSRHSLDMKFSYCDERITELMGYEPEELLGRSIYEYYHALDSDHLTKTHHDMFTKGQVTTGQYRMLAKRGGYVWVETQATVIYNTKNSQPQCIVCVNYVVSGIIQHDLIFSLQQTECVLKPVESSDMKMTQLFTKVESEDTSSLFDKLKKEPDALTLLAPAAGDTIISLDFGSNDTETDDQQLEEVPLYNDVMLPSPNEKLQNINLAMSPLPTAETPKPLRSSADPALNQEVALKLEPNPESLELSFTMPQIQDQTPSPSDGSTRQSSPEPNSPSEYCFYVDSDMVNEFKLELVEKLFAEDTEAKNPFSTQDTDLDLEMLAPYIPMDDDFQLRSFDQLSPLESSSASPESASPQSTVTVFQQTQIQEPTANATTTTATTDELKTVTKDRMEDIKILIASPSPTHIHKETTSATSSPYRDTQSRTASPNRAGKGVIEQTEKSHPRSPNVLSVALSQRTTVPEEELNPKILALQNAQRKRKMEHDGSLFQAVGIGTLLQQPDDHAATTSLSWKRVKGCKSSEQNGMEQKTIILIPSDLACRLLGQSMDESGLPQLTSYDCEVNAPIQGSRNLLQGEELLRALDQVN
Outline: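 HepG2 cells transiently transfected with multiple cis-regulated reporter transcription units measure endogenous transcription factor activity. After 24 h exposure, reporter mRNA is quantified by RT-PCR with 6-FAM labelling, HpaI digestion and capillary electrophoresis. Bidirectional fitting against DMSO.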

[7] = biological target: Hepatocyte nuclear factor 6 (Homo sapiens) (UniProt Q9UBC0); experiment: ATG_HNF6_CIS: Attagene CIS-FACTORIAL HepG2 Assay for human Hepatocyte Nuclear Factor 6 (HNF6) (AID 2282952); conditions: HepG2 Attagene cis-factorial HNF6 reporter transcription; actives raise or lower the signal
Chain of Hepatocyte nuclear factor 6 (Homo sapiens) (Q9UBC0 whole entry, looked up): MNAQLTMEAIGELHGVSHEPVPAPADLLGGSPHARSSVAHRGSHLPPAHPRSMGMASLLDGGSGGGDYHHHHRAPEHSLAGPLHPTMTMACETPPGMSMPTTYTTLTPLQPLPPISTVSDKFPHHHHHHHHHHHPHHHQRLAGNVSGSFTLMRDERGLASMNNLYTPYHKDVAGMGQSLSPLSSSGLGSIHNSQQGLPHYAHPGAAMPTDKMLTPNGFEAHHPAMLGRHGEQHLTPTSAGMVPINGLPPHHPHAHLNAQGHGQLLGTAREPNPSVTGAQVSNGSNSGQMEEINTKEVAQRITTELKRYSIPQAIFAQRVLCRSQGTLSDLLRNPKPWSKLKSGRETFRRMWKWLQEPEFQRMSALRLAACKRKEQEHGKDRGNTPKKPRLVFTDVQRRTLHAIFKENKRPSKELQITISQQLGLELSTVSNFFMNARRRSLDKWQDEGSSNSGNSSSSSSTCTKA
Outline: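 Cells are HepG2 carrying transiently transfected cis-promoter reporter units. Treatment lasts 24 h, after which reporter transcripts are reverse-transcribed, amplified, FAM-labelled and sized by capillary electrophoresis. DMSO serves as baseline.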

[8] = biological target: Heat shock factor protein 1 (Homo sapiens) (UniProt Q00613); experiment: ATG_HSE_CIS: Attagene CIS-FACTORIAL HepG2 Assay for human Heat Shock Transcription Factor 1 (HSE) (AID 2282953); conditions: HepG2 HSE cis-reporter, Attagene RNA transcription; actives raise or lower the signal
Chain of Heat shock factor protein 1 (Homo sapiens) (Q00613 whole entry, looked up, the tested form may be a part): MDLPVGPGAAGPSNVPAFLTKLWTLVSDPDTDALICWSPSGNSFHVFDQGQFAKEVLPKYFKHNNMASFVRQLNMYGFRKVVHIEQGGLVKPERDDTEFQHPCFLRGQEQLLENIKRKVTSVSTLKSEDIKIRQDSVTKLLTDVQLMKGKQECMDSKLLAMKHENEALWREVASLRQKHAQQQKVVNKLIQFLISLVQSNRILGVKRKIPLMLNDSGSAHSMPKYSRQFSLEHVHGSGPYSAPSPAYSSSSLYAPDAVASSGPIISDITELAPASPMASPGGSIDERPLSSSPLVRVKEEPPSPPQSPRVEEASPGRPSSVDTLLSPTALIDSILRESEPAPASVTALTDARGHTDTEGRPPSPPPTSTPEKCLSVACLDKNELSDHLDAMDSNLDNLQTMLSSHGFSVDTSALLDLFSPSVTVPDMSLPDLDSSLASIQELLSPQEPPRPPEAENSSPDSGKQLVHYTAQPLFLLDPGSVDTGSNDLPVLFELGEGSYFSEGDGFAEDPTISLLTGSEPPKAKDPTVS
Outline: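 Cells were transfected with cis-element-driven reporter constructs, dosed for 24 h, then total RNA was reverse-transcribed and reporter cDNA amplified, FAM-labelled and digested with HpaI. Fragments were resolved by capillary electrophoresis; gain or loss was fitted against DMSO.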

[9] = ATG_MRE_CIS: Attagene CIS-FACTORIAL HepG2 Assay for human Metal Responsive Element (MRE) (AID 2282954); conditions: HepG2 MRE cis-reporter transcription, Attagene multiplex; actives raise or lower the signal
Outline: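 Transient MRTU transfection of HepG2 (FuGene 6); 24 h dosing; total RNA → oligo(dT) RT, PCR, 6-FAM primer extension, HpaI cut, CE. Bidirectional fit vs DMSO.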

[10] = ATG_PBREM_CIS: Attagene CIS-FACTORIAL HepG2 Assay for human Phenobarbital-responsive Enhancer Module (PBREM) (AID 2282955); conditions: HepG2 PBREM cis-reporter, Attagene multiplexed transcription; actives raise or lower the signal
Outline: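 HepG2 cells transiently transfected with multiple cis-regulated reporter units measure endogenous transcription factor activity; 24 h compound exposure. Reporter mRNA quantified by RT-PCR, fluorescent labelling, HpaI digestion and capillary electrophoresis; bidirectional fit versus DMSO.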

[11] = biological target: Paired box protein Pax-6 (Homo sapiens) (UniProt P26367); experiment: ATG_Pax6_CIS: Attagene CIS-FACTORIAL HepG2 Assay for human Paired Box 6 (PAX6) (AID 2282956); conditions: HepG2 CIS-FACTORIAL PAX6 reporter transcription, RNA readout; actives raise or lower the signal
Chain of Paired box protein Pax-6 (Homo sapiens) (P26367 whole entry, looked up): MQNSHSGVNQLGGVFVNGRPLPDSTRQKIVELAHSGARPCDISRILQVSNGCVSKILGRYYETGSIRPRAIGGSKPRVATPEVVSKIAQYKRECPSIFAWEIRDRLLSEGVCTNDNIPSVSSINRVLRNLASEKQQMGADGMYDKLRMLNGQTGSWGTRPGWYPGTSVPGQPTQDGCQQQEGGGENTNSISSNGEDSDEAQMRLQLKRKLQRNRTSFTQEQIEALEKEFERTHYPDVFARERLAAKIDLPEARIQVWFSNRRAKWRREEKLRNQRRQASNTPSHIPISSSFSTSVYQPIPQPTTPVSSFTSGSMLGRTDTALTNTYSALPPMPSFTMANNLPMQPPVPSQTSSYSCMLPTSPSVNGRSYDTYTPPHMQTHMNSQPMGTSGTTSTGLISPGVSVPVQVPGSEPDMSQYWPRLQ
Outline: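 Transient MRTU transfection of HepG2 → compound exposure 24 h → TriZol RNA, oligo(dT) RT → PCR, 6-FAM primer extension, HpaI cut → capillary electrophoresis; activity fitted both directions against DMSO.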

[12] = ATG_PXRE_CIS: Attagene CIS-FACTORIAL HepG2 Assay for human Pregnane X Receptor Element (PXRE) (AID 2282957); conditions: HepG2 Attagene CIS-FACTORIAL PXRE reporter, mRNA; actives raise or lower the signal
Outline: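 Multiplexed cis-reporter assay in transiently transfected human HepG2 cells; 24 h chemical exposure. Reporter transcripts quantified by RT-PCR with fluorescent labeling and capillary electrophoresis.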

[13] = ATG_PPRE_CIS: Attagene CIS-FACTORIAL HepG2 Assay for human Peroxisome Proliferator-activated Response Element (PPRE) (AID 2282958); conditions: HepG2 PPRE cis-element reporter, Attagene transcription factor profiling; actives raise or lower the signal
Outline: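 HepG2 cells are transiently transfected with multiplexed cis-promoter reporter units to report endogenous PPAR activity. After 24 h dosing, reporter mRNA is read by RT-PCR and capillary electrophoresis. Fitting is bidirectional against DMSO.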

[14] = ATG_RORE_CIS: Attagene CIS-FACTORIAL HepG2 Assay for human RAR-related Orphan Receptor Element (RORE) (AID 2282959); conditions: HepG2 Attagene cis-factorial RORE reporter, mRNA; actives raise or lower the signal
Outline: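 HepG2 cells carrying transiently transfected cis-regulated reporter units; RORE-driven reporter mRNA quantified 24 h post-dosing by RT-PCR, 6-FAM primer extension, HpaI digestion and capillary electrophoresis. Bidirectional fit versus DMSO.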

[15] = ATG_Sox_CIS: Attagene CIS-FACTORIAL HepG2 Assay for human SRY-box transcription factor (SOX) (AID 2282960); conditions: HepG2 Attagene cis-factorial SOX reporter, mRNA; actives raise or lower the signal
Outline: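 HepG2 cells transiently transfected with multiple cis-regulated reporter units, then dosed for 24 h. Reporter mRNA quantified by RT-PCR, fluorescent labelling, HpaI digestion and capillary electrophoresis; bidirectional fit versus DMSO.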

[16] = biological target: Transcription factor Sp1 (Homo sapiens) (UniProt P08047); experiment: ATG_Sp1_CIS: Attagene CIS-FACTORIAL HepG2 Assay for human Specificity Protein 1 (Sp1) (AID 2282961); conditions: HepG2 Sp1 cis-reporter transcription, actives raise or lower the signal
Chain of Transcription factor Sp1 (Homo sapiens) (P08047 whole entry, looked up): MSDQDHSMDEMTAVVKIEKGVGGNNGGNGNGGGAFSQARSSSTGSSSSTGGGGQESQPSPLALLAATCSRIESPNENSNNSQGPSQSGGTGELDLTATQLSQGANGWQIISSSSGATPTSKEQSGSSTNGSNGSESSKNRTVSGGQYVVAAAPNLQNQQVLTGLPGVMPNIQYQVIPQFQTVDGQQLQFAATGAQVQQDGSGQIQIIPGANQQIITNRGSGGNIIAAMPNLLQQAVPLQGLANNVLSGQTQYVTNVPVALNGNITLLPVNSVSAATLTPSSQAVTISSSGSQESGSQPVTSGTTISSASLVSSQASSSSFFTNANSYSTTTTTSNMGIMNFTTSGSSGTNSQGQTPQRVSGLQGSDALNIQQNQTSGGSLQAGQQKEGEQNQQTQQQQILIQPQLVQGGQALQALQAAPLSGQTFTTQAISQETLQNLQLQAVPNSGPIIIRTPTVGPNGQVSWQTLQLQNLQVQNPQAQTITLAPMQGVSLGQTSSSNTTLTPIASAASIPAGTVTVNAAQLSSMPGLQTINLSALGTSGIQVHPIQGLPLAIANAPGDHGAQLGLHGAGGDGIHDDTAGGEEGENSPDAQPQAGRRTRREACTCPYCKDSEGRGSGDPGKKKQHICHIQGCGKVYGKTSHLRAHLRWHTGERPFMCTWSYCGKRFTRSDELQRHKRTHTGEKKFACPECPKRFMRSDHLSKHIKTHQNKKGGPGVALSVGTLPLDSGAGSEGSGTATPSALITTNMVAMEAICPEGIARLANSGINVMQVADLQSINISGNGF
Outline: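 HepG2 cells transiently transfected with multiplexed cis-regulated reporter constructs, chemical exposure 24 h. Reporter mRNA quantified by RT-PCR with capillary electrophoresis; bidirectional fit relative to DMSO.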

[17] = ATG_SREBP_CIS: Attagene CIS-FACTORIAL HepG2 Assay for human Sterol Regulatory Element Binding (SREBP) (AID 2282962); conditions: HepG2 Attagene cis-factorial SREBP reporter, mRNA; actives raise or lower the signal
Outline: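 Transfected HepG2 (cis-regulated reporter library, endogenous TFs) → compound 24 h → total RNA → oligo(dT) RT → reporter-specific PCR → FAM primer extension, HpaI cut → CE fluorescence. Fit bidirectional vs DMSO.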

[18] = biological target: Signal transducer and activator of transcription 3 (Homo sapiens) (UniProt P40763); experiment: ATG_STAT3_CIS: Attagene CIS-FACTORIAL HepG2 Assay for human Signal Transducer and Activator of Transcription 3 (STAT3) (AID 2282963); conditions: HepG2, Attagene cis-factorial STAT3 reporter transcription; actives raise or lower the signal
Chain of Signal transducer and activator of transcription 3 (Homo sapiens) (P40763 whole entry, looked up): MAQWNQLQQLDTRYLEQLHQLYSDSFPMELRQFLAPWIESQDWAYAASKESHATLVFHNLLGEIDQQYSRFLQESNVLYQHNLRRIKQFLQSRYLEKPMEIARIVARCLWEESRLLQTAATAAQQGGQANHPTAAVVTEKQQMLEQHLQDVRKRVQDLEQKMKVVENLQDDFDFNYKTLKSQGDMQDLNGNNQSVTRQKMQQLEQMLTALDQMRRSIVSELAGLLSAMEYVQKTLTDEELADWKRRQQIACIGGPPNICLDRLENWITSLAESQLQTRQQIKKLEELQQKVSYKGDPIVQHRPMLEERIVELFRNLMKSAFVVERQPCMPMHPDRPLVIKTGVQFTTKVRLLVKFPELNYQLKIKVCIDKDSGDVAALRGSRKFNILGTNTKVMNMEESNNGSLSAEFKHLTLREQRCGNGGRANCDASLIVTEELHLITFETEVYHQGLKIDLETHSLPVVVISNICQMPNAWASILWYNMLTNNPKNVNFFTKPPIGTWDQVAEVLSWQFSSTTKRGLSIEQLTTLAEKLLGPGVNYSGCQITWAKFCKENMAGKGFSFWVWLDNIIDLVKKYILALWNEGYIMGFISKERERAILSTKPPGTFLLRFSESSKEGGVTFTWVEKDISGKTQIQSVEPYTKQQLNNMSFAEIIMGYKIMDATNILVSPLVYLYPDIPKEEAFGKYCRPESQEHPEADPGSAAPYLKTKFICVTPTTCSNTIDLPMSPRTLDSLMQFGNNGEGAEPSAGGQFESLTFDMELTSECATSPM
Outline: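 Endogenous STAT3-responsive cis-element activity was read in transiently transfected HepG2 cells after 24 h treatment. Reporter transcripts were quantified via RT-PCR and capillary electrophoresis, with DMSO as negative control and bidirectional curve fitting.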

[19] = ATG_TA_CIS: Attagene CIS-FACTORIAL HepG2 Assay for human TA Basal Promoter (AID 2282964); conditions: HepG2 Attagene CIS-factorial TA basal promoter reporter; actives raise or lower the signal
Outline: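 Steps: transfect HepG2 with MRTUs; dose 24 h; isolate RNA, DNase-treat, reverse-transcribe; PCR and FAM-label reporter cDNA; digest with HpaI 2h at 37 C; run capillary electrophoresis. Activity fitted both directions against DMSO.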

[20] = ATG_TCF_b_cat_CIS: Attagene CIS-FACTORIAL HepG2 Assay for human T-Cell-Factor with beta-catenin (TCF/b-cat) (AID 2282965); conditions: HepG2 TCF/beta-catenin cis-reporter transcription, actives raise or lower the signal
Outline: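 Measured: reporter mRNA in HepG2 transiently transfected with cis-promoter reporter units, 24 h after chemical addition. Fitting was bidirectional, DMSO as negative control.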

Measured: AC50

FC(F)(F)c1ccc(Cl)cc1
not listed: [20]
inactive: all other assays above

Cc1ccc2c(c1N)C(=O)c1ccccc1C2=O
active: [12] 4.09 µM
inactive: all other assays above

N#Cc1cc([N+](=O)[O-])ccc1N
inactive: all assays above

COP(=O)(O)OC
active: [12] 32.8 µM
not listed: [13]
inactive: all other assays above

CC(C)Nc1ccc(Nc2ccccc2)cc1
active: [3] 43.2 µM | [8] 49.6 µM | [12] 1.97 µM
inactive: all other assays above

CCOc1ccc(C(C)(C)COCc2cccc(Oc3ccccc3)c2)cc1
active: [12] 1.93 µM
not listed: [17] | [19] | [20]
inactive: all other assays above

OCC(F)(F)OC(F)(F)C(F)(F)OC(F)(F)C(F)(F)OC(F)(F)F
inactive: [1] | [2] | [3] | [4] | [5] | [6] | [7] | [8] | [9] | [10] | [11] | [12] | [14] | [15] | [16] | [18]
active: [3] 90 µM | [8] 75.6 µM | [9] 75.7 µM

O=[N+]([O-])c1cc(Cl)ccc1Cl
active: [12] 56.2 µM
not listed: [17] | [19]
inactive: all other assays above

N#Cc1ccc(O)cc1
not listed: [19] | [20]
inactive: all other assays above

c1ccc2c(c1)sc1ccccc12
not listed: [17] | [19] | [20]
inactive: all other assays above

CNC(=O)Oc1ccc(N(C)C)c(C)c1
active: [12] 38.3 µM
not listed: [17]
inactive: all other assays above

OCC(F)(F)OC(F)(F)C(F)(F)OC(F)(F)C(F)(F)OC(F)(F)CO
active: [12] 13.9 µM
not listed: [13] | [20]
inactive: all other assays above

Cc1ccc(N)cc1N
not listed: [19]
inactive: all other assays above

O=C(CBr)OCc1ccccc1
not listed: [19]
inactive: all other assays above
